# Compound activity as filed in PubChem BioAssay.
# This is a sample that favours compounds with a hit; in the whole collection about 2% have one here.
# A3G deaminase: inhibitors of human APOBEC3G DNA deaminase. Q9HC16. recombinant A3G, ssDNA deamination FAM/TAMRA fluorescence. inhibition, % at 20 µM. hit rate 0.28% among 330,000;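 active = inhibition of at least 40% at 20 µM, with no more than 30% in the related APOBEC3A deaminase screen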;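 note: plate controls were DMSO wells with A3G for no effect and wells lacking A3G enzyme for full effect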
# Target sequence (Q9HC16 whole entry, looked up): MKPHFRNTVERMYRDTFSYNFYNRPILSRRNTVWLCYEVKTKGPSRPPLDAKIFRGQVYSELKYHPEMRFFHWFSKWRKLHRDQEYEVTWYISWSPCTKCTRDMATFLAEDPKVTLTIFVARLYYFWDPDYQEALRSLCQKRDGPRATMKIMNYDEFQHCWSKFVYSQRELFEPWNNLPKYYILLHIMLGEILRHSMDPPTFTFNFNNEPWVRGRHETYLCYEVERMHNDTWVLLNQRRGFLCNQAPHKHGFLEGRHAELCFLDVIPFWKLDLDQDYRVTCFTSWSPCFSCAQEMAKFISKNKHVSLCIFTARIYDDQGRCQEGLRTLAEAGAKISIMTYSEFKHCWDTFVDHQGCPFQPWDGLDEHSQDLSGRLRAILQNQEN
# PfG6PD inh: PfG6PD (Plasmodium falciparum) enzyme inhibition. hit rate 0.78% among 350,000. inhibition, % at 20 µM. AID 504690. PfGluPho enzyme, NADPH resazurin-diaphorase fluorescence;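 active = inhibition reaching at least a set limit at 20 µM in the primary screen, cut at about 59% in these data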;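 note: 0% = DMSO wells with substrate and 100% = DMSO wells lacking glucose-6-phosphate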
# GC-A act: GC-A (human) enzyme activation; P16066; HEK293 GC-A cells, cGMP TR-FRET, EC30 ANP; 0% at EC30 ANP, 100% saturating ANP; activation, % at 10 µM; hit rate 0.14% among 370,000; AID 1671463; in the data active = activation above about 40%
# APOBEC3A inh: human APOBEC3A DNA deaminase inhibition | inhibition, % at 20 µM | AID 493011 | hit rate 0.41% among 330,000 | P31941 | recombinant A3A, FAM/TAMRA ssDNA deamination fluorescence;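 active = at least 40% inhibition at 20 µM here, with at most 30% in a related deaminase screen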;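 note: plate controls were A3A with DMSO for no effect and wells lacking A3A enzyme for full effect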
# Neddylation inh: inhibitors of human cullin neddylation; TR-FRET cullin neddylation, biochemical; inhibition, % at 25 µM; hit rate 0.58% among 360,000; in the data active = inhibition above about 36%
# NPR2 activator: GC-B (human) receptor activation | HEK293-GC-B cells, CNP EC30, cGMP TR-FRET; 0% at EC30 CNP, 100% saturating CNP | activation, % at 10 µM | hit rate 0.11% among 370,000 | P20594;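 active = activation at 10 µM reaching about 35% in either raw or pattern-adjusted values, limit read from the data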
# Neddyl inh conf: cullin neddylation inhibition, confirmation | shares compounds with Neddylation inh | TR-FRET cullin neddylation biochemical assay | calls only at 25 µM | hit rate 13% among 1,800 | AID 652217; in the data active = inhibition above about 40%;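 note: neddylation substrate is the cullin 1 ring ligase complex with SKP2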
# * = called active by the depositor; i = inactive; . = no result given; + = active, no number.
SMILES,A3G deaminase,PfG6PD inh,GC-A act,APOBEC3A inh,Neddylation inh,NPR2 activator,Neddyl inh conf
N#Cc1ccc2[nH]c(CO)c(-c3ccccc3)c2c1,3,-18,-5,8,31*,3,i
COC(=O)[C@]12C[C@H](CC(=O)NCc3ccc(OC)c(OC)c3)C(=O)N(Cc3ccc(Cl)cc3Cl)C1=C[C@H](COCc1ccccc1)O[C@@H]2C,.,.,-5,.,.,6,.
O=C(N/N=C\c1cn(-c2ccccc2)nc1-c1ccccc1)c1ccc(Br)o1,-6,-1,-4,0,17,3,.
COc1cc2c(cc1OC)C1=C(C#N)COCN1CC2,3,-6,-1,1,41*,2,i
Cc1cc(NC(=O)COc2cc(F)cc(F)c2)n(-c2ccccc2)n1,.,.,1,.,.,4,.
C#CCNC(=O)CSCc1nc(-c2ccc(OCC)cc2)oc1C,.,.,-1,.,.,-10,.
O=C(O)c1cccc(Nc2nc3ccccc3nc2NS(=O)(=O)c2ccc(F)cc2)c1,-6,-16,-1,-4,21,-3,.
COCc1cc(C)nc(NC2CC(C)(C)NC(C)(C)C2)c1C#N,-3,-7,2,1,41*,7,+
COC(=O)c1ccc(C#Cc2ccccc2)o1,-8,5,1,-2,39*,-2,i
CC(=O)OC(C)C1C2=C(C(=O)CC1(C)O)C(=O)c1c(ccc(-c3ccc4c(c3O)C(=O)C3=C(C4=O)C(C(C)OC(C)=O)C(C)(O)CC3=O)c1O)C2=O (stereo unspecified),.,61*,1,.,-18,6,.
Cn1c(NC(=O)c2ccccc2)nc(Cc2ccccc2)c1Cc1ccccc1,.,.,-3,.,.,-2,.
N#CCn1c2ccccc2c2nc3ccccc3nc21,-2,16,14,2,45*,7,i
O=C(NCc1ccccc1)N(Cc1cc2cc3c(cc2[nH]c1=O)OCCO3)CC1CCCO1 (stereo unspecified),.,3,1,.,37*,1,i
COC(=O)C1CN(Cc2cn(Cc3ccc(C)cc3)nn2)CCS(=O)(=O)N1Cc1ccc(C)cc1 (stereo unspecified),.,.,-4,.,.,-9,.
N=c1c(S(=O)(=O)c2ccc(Br)cc2)cc2c(=O)n3ccccc3nc2n1Cc1ccccc1,-1,-21,2,-2,34,0,.
CNC(=O)c1c(NC(=O)c2cccc(N3C(=O)CCC3=O)c2)sc2c1CCCC2,-1,15,15,2,.,11,.
COc1ccc(-c2csc(NC(C)c3nc4cc(C(=O)NCCCO)ccc4n3Cc3ccc(C)cc3)n2)cc1 (stereo unspecified),-7,12,35,-4,-23,47*,.
CN1CCN(C(=S)NC(=O)c2ccc(Br)cc2)CC1,-11,-4,4,-3,-2,-2,.
N#Cc1ccc(NC(=O)Cn2c3[n+](c4ccc(C(F)(F)F)cc42)CCCCC3)cc1,49,-4,3,53,0,4,.
COc1ccc(Br)cc1CNC(=O)c1ccc2c(c1)N(C)CCS2,-5,26,1,1,-2,-4,.
COc1c(C(C)(C)C)cc(S(=O)(=O)N2c3ccccc3C[C@H]2C)cc1C(C)(C)C,.,.,-7,.,.,-1,.
CN(C)c1ccc(/C=N/NC(=O)COc2ccccc2)cc1,-4,3,-6,-2,58*,4,+
N#Cc1nc(-c2ccccc2F)oc1NCCc1ccccn1,4,11,-5,3,39*,1,i
O=C(OC12CCCN(C1)/C(=C/c1cccc(Cl)c1)C2)c1ccccc1 (stereo unspecified),.,.,2,.,.,-8,.
COc1ccccc1C(=O)N1CCN(C(=O)[C@@H](Cc2ccccc2)NC(=O)[C@H]2O[C@@H](n3ccc(=O)[nH]c3=O)[C@H](O)[C@@H]2O)CC1,.,.,2,.,.,2,.
C[C@H](O)[C@@H]1CN2CCc3ccc(N4CCOCC4)cc3[C@@H]2C[C@@H]1N(C)CC1CCCCC1,.,.,2,.,.,2,.
